Experimental data reported in PubChem BioAssay AID1159580 (chemical genetic matrix, 2015).
Where “and” joins values, the source holds several entries; their conditions need not be identical. Equal values may be shown once. Out of some 5,500 compounds screened, about 2,000 (36%) were called active. Not shown: some 18% with an inconclusive outcome. No stated cut-off is given here; in the data, active means normalized growth mostly below about 0.91 (no sharp cut-off); inconclusive means no clear call, values can overlap the other calls; inactive means mostly above about 0.92. The list shows a part of the results.

Assay: chemical genetic growth profiling, strain panel (AID 1159580);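 further: tested at 20 µM; growth read once vehicle control cultures reached saturation at 30 °C; 1 = growth at the plate median or of vehicle wells; lower values mean less growth of the strain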
Conditions: S. cerevisiae deletion strains, growth OD

Measured: normalized growth

Nc1nc(N)c2nc(-c3ccccc3)c(N)nc2n1
inactive: locus YAL013W, strain DEP1, active compounds read low 1 | locus YAL021C, strain ccr4, active compounds read low 1.01 | locus YAL026C, strain drs2, active compounds read low 1.01 | locus YAL030W, strain snc1, active compounds read low 0.998 | locus YAL040C, strain CLN3, active compounds read low 0.986 | locus YBL061C, strain skt5, active compounds read low 1 | locus YBR009C, strain hhf1, active compounds read low 0.969 | locus YBR021W, strain FUR4, active compounds read low 1.01 | locus YBR023C, strain chs3, active compounds read low 0.997 | locus YBR171W, strain sec66, active compounds read low 1.01 | locus YBR229C, strain ROT2, active compounds read low 1 | locus YBR231C, strain swc5, active compounds read low 1 | locus YBR279W, strain paf1, active compounds read low 0.994 | locus YCL011C, strain gbp2, active compounds read low 0.992 | locus YCL016C, strain dcc1, active compounds read low 0.999 | locus YCL029C, strain bik1, active compounds read low 1.01 | locus YCL061C, strain MRC1 (second series), active compounds read low 0.989 | locus YCL061C, strain MRC1, active compounds read low 1.01 | locus YCL069W, strain vba3, active compounds read low 1 | locus YCR088W, strain abp1, active compounds read low 0.992 | locus YDL005C, strain med2, active compounds read low 1.01 | locus YDL035C, strain GPR1, active compounds read low 1.01 | locus YDL040C, strain nat1, active compounds read low 1.01 | locus YDL074C, strain BRE1, active compounds read low 0.973 | locus YDL101C, strain DUN1, active compounds read low 1.01 | locus YDL134C, strain PPH21, active compounds read low 1 | locus YDL185W, strain tfp1, active compounds read low 1.01 | locus YDL192W, strain arf1, active compounds read low 1.01 | locus YDR001C, strain nth1, active compounds read low 1.02 | locus YDR069C, strain doa4, active compounds read low 1 | locus YDR101C, strain arx1, active compounds read low 0.999 | locus YDR137W, strain rgp1, active compounds read low 1 | locus YDR150W, strain NUM1, active compounds read low 0.987 and 0.981 | locus YDR159W, strain sac3, active compounds read low 0.951 | locus YDR162C, strain NBP2, active compounds read low 1.01 | locus YDR195W, strain ref2 1 | locus YDR297W, strain sur2, active compounds read low 1 | locus YDR318W, strain mcm21, active compounds read low 1 | locus YDR334W, strain swr1, active compounds read low 1 | locus YDR335W, strain msn5, active compounds read low 1 | locus YDR363W, strain ESC2, active compounds read low 1 | locus YDR388W, active compounds read low 1.01 | locus YDR392W, strain spt3, active compounds read low 0.946 | locus YDR502C, strain sam2, active compounds read low 1 | locus YEL003W, strain gim4, active compounds read low 1.01 | locus YEL037C, strain rad23, active compounds read low 0.997 | locus YEL061C, strain CIN8 (second series), active compounds read low 1 | locus YEL061C, strain CIN8, active compounds read low 1 | locus YER002W, strain NOP16, active compounds read low 1 | locus YER015W, strain faa2, active compounds read low 0.993 | locus YER016W, strain bim1, active compounds read low 0.966 | locus YER110C, active compounds read low 1.01 | locus YER111C, strain swi4, active compounds read low 1.01 | locus YER155C, strain BEM2 (second series), active compounds read low 0.957 | locus YER155C, strain BEM2, active compounds read low 1.01 | locus YER167W, strain BCK2, active compounds read low 1.01 | locus YFR010W, strain ubp6, active compounds read low 1.02 | locus YGL078C, strain dbp3, active compounds read low 1.01 | locus YGL086W, strain mad1, active compounds read low 1 | locus YGL167C, strain pmr1, active compounds read low 1.01 | locus YGL173C, strain kem1, active compounds read low 1 | locus YGL227W, strain vid30, active compounds read low 1.01 | locus YGL240W, strain doc1, active compounds read low 1 | locus YGL248W, strain PDE1, active compounds read low 0.999 | locus YGL253W, strain hxk2, active compounds read low 0.99 | locus YGR078C, strain PAC10, active compounds read low 0.996 and 0.977 | locus YGR135W, strain pre9, active compounds read low 1.01 | locus YGR229C, strain SMI1, active compounds read low 1.02 | locus YGR252W, strain gcn5, active compounds read low 0.939 | locus YHR013C, strain ard1, active compounds read low 0.978 | locus YHR027C, strain rpn1, active compounds read low 1 | locus YHR030C, strain SLT2, active compounds read low 0.999 and 0.991 | locus YHR079C, strain IRE1 (second series), active compounds read low 1.02 | locus YHR079C, strain IRE1, active compounds read low 0.975 | locus YHR094C, strain hxt1, active compounds read low 1 | locus YHR129C, strain ARP1, active compounds read low 0.993 | locus YHR142W, strain chs7, active compounds read low 0.996 | locus YHR200W, strain rpn10, active compounds read low 1.01 | locus YIL066C, strain RNR3, active compounds read low 1 | locus YIL073C, strain SPO22, active compounds read low 1.05 | locus YIL125W, strain kgd1, active compounds read low 1.01 | locus YIR030C, strain dcg1, active compounds read low 1.01 | locus YJL092W, strain hpr5, active compounds read low 1.01 | locus YJL095W, strain BCK1 (second series), active compounds read low 1.01 | locus YJL095W, strain BCK1, active compounds read low 0.988 | locus YJL115W, strain asf1, active compounds read low 1 | locus YJL129C, strain trk1, active compounds read low 0.993 | locus YJL134W, strain LCB3, active compounds read low 1 | locus YJL154C, strain vps35, active compounds read low 0.992 | locus YJL164C, strain tpk1, active compounds read low 0.981 | locus YJL166W, strain qcr8, active compounds read low 1.02 | locus YJL168C, strain set2, active compounds read low 1.01 | locus YJL187C, strain SWE1 (second series), active compounds read low 1 | locus YJR043C, strain POL32, active compounds read low 0.994 | locus YJR066W, strain TOR1, active compounds read low 0.938
